Data: the antibiotic and cytotoxicity screens of Wong et al. (2023)
About 3,300 (8.5%) of roughly 39,000 compounds were called active. Only a selection was taken, and actives are over-represented in it overall.

Each compound was assayed on HepG2 (assay: cytotoxicity call (relative viability < 0.9)). Conditions: 10 µM.
In the case of `C[C@H]1CN([C@@H](C)CO)C(=O)c2cc(NS(=O)(=O)c3cn(C)cn3)ccc2O[C@H]1CN(C)S(=O)(=O)c1cn(C)cn1`, the cytotoxicity call is reported as “inactive”. In the case of `C[C@@H]1CCCCO[C@@H](CN(C)CC2CCCCC2)[C@H](C)CN([C@@H](C)CO)C(=O)c2cc(NC(=O)Nc3cccc4ccccc34)ccc2O1`, the cytotoxicity call is reported as “active”. With `O=C(C[C@H]1C[C@@H]2c3cc(NS(=O)(=O)c4ccc(F)cc4)ccc3O[C@@H]2[C@H](CO)O1)N1CCOCC1` the cytotoxicity call was “inactive”. In the case of `C[C@@H]1CCCCO[C@@H](CN(C)C(=O)Nc2ccc(C(F)(F)F)cc2)[C@@H](C)CN([C@H](C)CO)C(=O)c2cc(N(C)C)ccc2O1`, the cytotoxicity call is reported as “inactive”. In the case of `Nc1ccn([C@@H]2O[C@H](CO)[C@H](O)[C@@H]2O)c(=O)n1`, the cytotoxicity call is reported as “inactive”. With `COC(=O)[C@@H]1N2C(=O)[C@@H](N3CC4=C[C@@H](C5CC5)n5c(=O)n(C)c(=O)n5[C@@H]4[C@@H]3[C@@H](O)Cc3ccccc3)[C@H]2SC1(C)C` the cytotoxicity call was “inactive”. For `C[C@@H]1CCCCO[C@@H](CN(C)Cc2ccc(C(=O)Nc3ccccc3N)cc2)[C@@H](C)CN([C@H](C)CO)C(=O)c2cc(NC(=O)Cc3ccccc3)ccc2O1`, the cytotoxicity call was “inactive”. With `NCC[C@@H]1CC[C@H](NC(=O)C2CC2)[C@@H](CO)O1` the cytotoxicity call was “inactive”. In the case of `C[C@@H]1CN([C@H](C)CO)C(=O)c2cc(NS(=O)(=O)c3ccc(F)cc3)ccc2O[C@H]1CN(C)Cc1ccc(Cl)c(Cl)c1`, the cytotoxicity call is reported as “inactive”. In the case of `C[C@@H]1CCCCO[C@H](CN(C)S(=O)(=O)c2ccc(Cl)cc2)[C@H](C)CN([C@@H](C)CO)C(=O)c2cc(NC(=O)CCC(F)(F)F)ccc2O1`, the cytotoxicity call is reported as “inactive”. With `COc1ccccc1CNC(=O)C[C@H]1C[C@@H]2c3cc(NC(=O)C4CCOCC4)ccc3O[C@@H]2[C@@H](CO)O1` the cytotoxicity call was “inactive”. In the case of `C[C@@H]1CN([C@H](C)CO)C(=O)c2cc(NS(=O)(=O)c3ccc(F)cc3)ccc2O[C@@H](C)CCCCO[C@H]1CN(C)C(=O)Nc1ccccc1`, the cytotoxicity call is reported as “active”. For `Cc1noc(C)c1S(=O)(=O)N(C)C[C@@H]1OCCCC[C@@H](C)Oc2ccc(NS(C)(=O)=O)cc2C(=O)N([C@H](C)CO)C[C@H]1C`, the cytotoxicity call was “inactive”. `CC(=O)O[C@H]1CC(C)(C)C[C@H]2[C@]13CO[C@@]21CC[C@@H]2[C@@]4(C)CC[C@H](O[C@@H]5O[C@H](C(=O)O)[C@@H](O)[C@H](O[C@@H]6O[C@H](CO)[C@H](O)[C@H](O)[C@H]6O[C@@H]6O[C@@H](C)[C@H](O)[C@@H](O)[C@H]6O)[C@H]5O[C@@H]5O[C@H](CO)[C@@H](O)[C@H](O)[C@H]5O)C(C)(C)[C@@H]4CC[C@@]2(C)[C@]1(C)C[C@H]3O` was tested, and the cytotoxicity call was “active”. `COc1ccc(S(=O)(=O)N(C)C[C@@H]2Oc3ccc(NC(=O)Cn4cnnn4)cc3CC(=O)N([C@H](C)CO)C[C@H]2C)cc1` was tested, and the cytotoxicity call was “inactive”. In the case of `COc1ccc(NC(=O)Nc2ccc3c(c2)CC(=O)N([C@H](C)CO)C[C@@H](C)[C@H](CN(C)CC2CCCCC2)O3)cc1`, the cytotoxicity call is reported as “inactive”. `COc1cc2c(cc1OC)-c1onc(-c3ccc(OCCO[Si](C(C)C)(C(C)C)C(C)C)cc3)c1CCCN(C[C@@H](C)O)CC2` was tested, and the cytotoxicity call was “inactive”. For `C[C@@H]1CCCCO[C@@H](CN(C)S(=O)(=O)c2ccc(Cl)cc2)[C@H](C)CN([C@H](C)CO)C(=O)c2cc(NC(=O)Nc3ccc(C(F)(F)F)cc3)ccc2O1`, the cytotoxicity call was “inactive”. In the case of `CCc1ccc(/C=C2\SC(=O)N(CCCCCCNC(=O)c3ccc(Nc4ccc([N+](=O)[O-])c5nonc45)cc3)C2=O)cc1`, the cytotoxicity call is reported as “inactive”. For `COc1ccc(CN(C)C[C@@H]2OCCCC[C@@H](C)Oc3ccc(NC(=O)C4CCCCC4)cc3C(=O)N([C@H](C)CO)C[C@@H]2C)cc1`, the cytotoxicity call was “inactive”. `O=c1[nH]c(=O)n(C2CC(O)C(CO)O2)cc1C(F)(F)F` (stereo not drawn) was tested, and the cytotoxicity call was “inactive”. In the case of `COc1ccc(NC(=O)Nc2ccc3c(c2)C(=O)N([C@@H](C)CO)C[C@@H](C)[C@@H](CN(C)Cc2ccc4c(c2)OCO4)OCCCC[C@@H](C)O3)cc1`, the cytotoxicity call is reported as “inactive”. `COc1ccc(NC(=O)N(C)C[C@H]2OCCCC[C@H](C)Oc3ccc(NS(=O)(=O)c4ccc(OC)cc4)cc3C(=O)N([C@@H](C)CO)C[C@H]2C)cc1` was tested, and the cytotoxicity call was “inactive”. In the case of `C[C@H](CO)N1C[C@H](C)[C@@H](CN(C)Cc2ccncc2)OCCCC[C@H](C)Oc2ccc(NC(=O)NC3CCCCC3)cc2C1=O`, the cytotoxicity call is reported as “inactive”. With `C[C@@H]1CCCCO[C@@H](CN(C)C(=O)Nc2cccc3ccccc23)[C@@H](C)CN([C@H](C)CO)C(=O)c2cc(NS(C)(=O)=O)ccc2O1` the cytotoxicity call was “inactive”. With `COc1ccc(NC(=O)Nc2ccc3c(c2)C(=O)N([C@H](C)CO)C[C@H](C)[C@@H](CN(C)C(=O)Nc2cccc4ccccc24)O3)cc1` the cytotoxicity call was “inactive”. For `C[C@H](CO)N1C[C@H](C)[C@H](CN(C)S(=O)(=O)c2ccc(Cl)cc2)Oc2c(NC(=O)c3cnccn3)cccc2C1=O`, the cytotoxicity call was “inactive”. For `C[C@H](CO)N1C[C@H](C)[C@@H](CN(C)C(=O)Nc2ccccc2)Oc2ccc(NC(=O)Cn3cnnn3)cc2CC1=O`, the cytotoxicity call was “inactive”. In the case of `Cc1ccc(S(=O)(=O)Nc2ccc3c(c2)C(=O)N([C@H](C)CO)C[C@@H](C)[C@H](CN(C)C(=O)Nc2ccc(F)cc2)OCCCC[C@@H](C)O3)cc1`, the cytotoxicity call is reported as “active”. In the case of `COc1ccc(S(=O)(=O)N(C)C[C@@H]2OCCCC[C@@H](C)Oc3ccc(NC(=O)Nc4ccccc4)cc3C(=O)N([C@@H](C)CO)C[C@@H]2C)cc1`, the cytotoxicity call is reported as “inactive”. For `COc1ccc(CN(C)C[C@@H]2OCCCC[C@@H](C)Oc3ccc(NC(=O)Nc4ccc(OC)cc4)cc3C(=O)N([C@H](C)CO)C[C@H]2C)cc1`, the cytotoxicity call was “inactive”. `C[C@H](CO)N1C[C@H](C)[C@@H](CN(C)Cc2ccc(Cl)c(Cl)c2)OCCCC[C@H](C)Oc2ccc(NC(=O)C3CCCCC3)cc2C1=O` was tested, and the cytotoxicity call was “inactive”. In the case of `COc1ccc(S(=O)(=O)N(C)C[C@@H]2Oc3c(NS(=O)(=O)c4ccc(F)cc4)cccc3C(=O)N([C@H](C)CO)C[C@H]2C)cc1`, the cytotoxicity call is reported as “inactive”. For `C[C@@H]1CCCCO[C@H](CN(C)C(=O)C2CCCCC2)[C@@H](C)CN([C@@H](C)CO)C(=O)c2cc(NC(=O)Nc3ccccc3)ccc2O1`, the cytotoxicity call was “active”. `O=C(Nc1cccc(C(F)(F)F)c1)c1ccc2ccccc2c1` was tested, and the cytotoxicity call was “active”. `C[C@H]1CN([C@@H](C)CO)C(=O)Cc2cc(NC(=O)CCC(F)(F)F)ccc2O[C@H]1CN(C)Cc1ccc(Oc2ccccc2)cc1` was tested, and the cytotoxicity call was “inactive”. In the case of `CCOc1ccc(-n2c([C@@H](C)N(Cc3cccnc3)C(=O)Cc3ccc(F)c(C(F)(F)F)c3)nc3ncccc3c2=O)cc1`, the cytotoxicity call is reported as “inactive”. In the case of `C[C@@H]1CCCCO[C@H](CN(C)Cc2ccc3c(c2)OCO3)[C@@H](C)CN([C@@H](C)CO)C(=O)c2cc(NS(=O)(=O)c3ccc(F)cc3)ccc2O1`, the cytotoxicity call is reported as “active”. `CC(C)NC(=O)N(C)C[C@@H]1Oc2ccc(NS(=O)(=O)c3ccc(Cl)cc3)cc2CC(=O)N([C@@H](C)CO)C[C@H]1C` was tested, and the cytotoxicity call was “inactive”. For `C[C@H](CO)N1C[C@H](C)[C@@H](CN(C)Cc2ccc3c(c2)OCO3)Oc2ccc(NS(=O)(=O)c3ccccc3)cc2CC1=O`, the cytotoxicity call was “inactive”. `Cc1ccc(NC(=O)n2c3ccccc3c3ccccc32)cc1` was tested, and the cytotoxicity call was “active”. With `CC(C)NC(=O)N(C)C[C@H]1Oc2c(NC(=O)NC3CCCCC3)cccc2C(=O)N([C@H](C)CO)C[C@@H]1C` the cytotoxicity call was “inactive”. In the case of `C[C@@H]1CCCCO[C@H](CN(C)S(=O)(=O)c2ccccc2)[C@H](C)CN([C@H](C)CO)C(=O)c2cc(NS(=O)(=O)c3cn(C)cn3)ccc2O1`, the cytotoxicity call is reported as “inactive”. `C[C@H]1CN([C@@H](C)CO)C(=O)CCCn2nncc2CO[C@@H]1CN(C)C(=O)Nc1cccc2ccccc12` was tested, and the cytotoxicity call was “inactive”. With `C[C@@H]1CN([C@@H](C)CO)C(=O)c2cc(-c3ccc(C(=O)N(C)C)cc3)cnc2O[C@H]1CN(C)C(=O)CN(C)C` the cytotoxicity call was “inactive”. `COCC(=O)Nc1ccc2c(c1)C(=O)N(C)[C@@H]1CC[C@H](CC(=O)N3CCc4ccccc4C3)O[C@@H]1CO2` was tested, and the cytotoxicity call was “inactive”. For `C[C@@H]1CN([C@@H](C)CO)C(=O)c2cc(NC(=O)c3ccncc3)ccc2O[C@@H](C)CCCCO[C@H]1CN(C)C(=O)C1CCCCC1`, the cytotoxicity call was “inactive”. With `C[C@H](CO)N1C[C@H](C)[C@H](CN(C)C(=O)Nc2ccc(F)cc2)Oc2ccc(NS(C)(=O)=O)cc2C1=O` the cytotoxicity call was “inactive”. In the case of `CC(C)NC(=O)[C@@]1(c2ccc([N+](=O)[O-])cc2)CC(=O)N(CC23CC4CC(CC(C4)C2)C3)[C@@H]1c1ccc(CO)cc1I`, the cytotoxicity call is reported as “active”. `C[C@@H]1CN([C@H](C)CO)C(=O)Cc2cc(NC(=O)c3ccncc3)ccc2O[C@@H]1CN(C)S(=O)(=O)c1ccc(Cl)cc1` was tested, and the cytotoxicity call was “inactive”. In the case of `COc1ccc(NC(=O)Nc2ccc3c(c2)CC(=O)N([C@H](C)CO)C[C@@H](C)[C@@H](CN(C)Cc2ccc(Oc4ccccc4)cc2)O3)cc1`, the cytotoxicity call is reported as “active”. `Cc1noc(C)c1S(=O)(=O)Nc1ccc2c(c1)C(=O)N([C@H](C)CO)C[C@@H](C)[C@@H](CN(C)C(=O)Nc1ccc(C(F)(F)F)cc1)OCCCC[C@@H](C)O2` was tested, and the cytotoxicity call was “active”. With `CN(Cn1[nH]c(=O)ccc1=O)c1ccccc1` the cytotoxicity call was “inactive”. For `Nc1ccn([C@@H]2O[C@H](CO)[C@@H](O)C2(F)F)c(=O)n1`, the cytotoxicity call was “inactive”. `C[C@H]1CN([C@@H](C)CO)C(=O)c2cccc(NC(=O)C3CC3)c2O[C@H]1CN(C)S(=O)(=O)c1ccccc1` was tested, and the cytotoxicity call was “inactive”. With `COC(=O)COc1nsnc1N1CCOCC1` the cytotoxicity call was “inactive”. With `C[C@@H]1O[C@@H](O[C@H]2[C@H](OC(=O)[C@]34CCC(C)(C)C[C@H]3C3=CC[C@H]5[C@@]6(C)CC[C@H](O[C@@H]7O[C@H](CO)[C@@H](O)[C@H](O)[C@H]7O)C(C)(C)[C@@H]6CC[C@@]5(C)[C@]3(C)C[C@H]4O)OC[C@H](O)[C@@H]2O)[C@H](O)[C@H](O[C@@H]2OC[C@H](O)[C@H](O)[C@H]2O)[C@H]1O[C@@H]1OC[C@@H](O)[C@H](O[C@@H]2OC[C@H](O)[C@H](O)[C@H]2O)[C@H]1O` the cytotoxicity call was “active”. `O=C(O)Cn1cccn1` was tested, and the cytotoxicity call was “inactive”. With `COc1ccc(C=CC(=O)c2cc(O)ccc2O)cc1` the cytotoxicity call was “active”. With `C[C@@H]1CCCCO[C@@H](CN(C)S(=O)(=O)c2cn(C)cn2)[C@@H](C)CN([C@H](C)CO)C(=O)c2cc(NS(=O)(=O)c3ccccc3)ccc2O1` the cytotoxicity call was “inactive”. `C[C@@H]1O[C@@H](O[C@H]2[C@H](O)[C@@H](O)[C@H](OC(=O)[C@]34CCC(C)(C)C[C@H]3C3=CC[C@H]5[C@@]6(C)CC[C@H](O[C@@H]7O[C@H](C(=O)O)[C@@H](O)[C@H](O)[C@H]7O)C(C)(C)[C@@H]6CC[C@@]5(C)[C@]3(C)CC4)O[C@@H]2CO)[C@H](O)[C@H](O)[C@H]1O` was tested, and the cytotoxicity call was “inactive”. For `O=C(Cn1cc(CN2C(=O)COC[C@H]2c2ccccc2)nn1)N1CCC2(CC1)C(=O)NCN2c1ccccc1`, the cytotoxicity call was “inactive”. In the case of `Cc1ccc(S(=O)(=O)Nc2ccc3c(c2)C(=O)N([C@H](C)CO)C[C@H](C)[C@H](CN(C)CC2CCCCC2)OCCCC[C@@H](C)O3)cc1`, the cytotoxicity call is reported as “inactive”. In the case of `C[C@@H]1CN([C@@H](C)CO)C(=O)Cc2cc(NC(=O)Nc3ccc4c(c3)OCO4)ccc2O[C@H]1CN(C)Cc1ccc(C(=O)Nc2ccccc2N)cc1`, the cytotoxicity call is reported as “inactive”. For `Cc1cc(C(=O)Nc2cccc3c2O[C@@H](CN(C)S(=O)(=O)c2ccc(Cl)cc2)[C@H](C)CN([C@@H](C)CO)C3=O)n(C)n1`, the cytotoxicity call was “inactive”. In the case of `Cc1ccc(=O)n(-c2ccccc2)c1`, the cytotoxicity call is reported as “inactive”. In the case of `COc1ccc(S(=O)(=O)N(C)C[C@@H]2OCCCC[C@@H](C)Oc3ccc(NC(=O)c4ccccc4)cc3C(=O)N([C@H](C)CO)C[C@@H]2C)cc1`, the cytotoxicity call is reported as “inactive”. For `COc1ccc(-c2cnc3c(c2)C(=O)N([C@H](C)CO)C[C@H](C)[C@@H](CN(C)C(=O)Cc2ccncc2)O3)cc1`, the cytotoxicity call was “inactive”.
